The record followed here is ChEMBL document CHEMBL3988442, “University of Dundee, Small-Polar-MMV Screening Library” (2021).

In all, about 48,000 compounds went through this assay and about 13,000 (27%) showed an effect of 50% or more. Some of the results follow.

This test deals with Wolbachia pipientis. Briefly: Anti-Wolbachia Cell-Based Screen. The following applies: 5 µM. On the set-up: scale not given: in the data most compounds retested in dose-response had high values. In kind it is functional.
In the case of `O=C(NC[C@]12COC[C@H]1CN(Cc1nccs1)C2)N1CCCC1.O=C(O)C(F)(F)F`, the “Percent Effect” value is listed as 28.78%. With `Cc1ccc(Nc2c(C#N)c(=O)n(C)c(=O)n2C)cc1F`, the “Percent Effect” value is on record as 8.024%. For `Cc1ccc(CN(C)C(=O)CN2CCCCC2Cn2cncn2)cc1` (stereo not drawn), the “Percent Effect” value came out at -11.49%. The figure for `COc1ccc(N2Cc3n[nH]c(=O)n3C2=O)cc1` is -0.5114%. For the compound `COc1ccc(C2(C(=O)N3CC[C@@]4(O)CCNC[C@H]4C3)CCCC2)cc1`, the “Percent Effect” value is recorded as -11.98%. Then `COCCN(C)C(C)c1cccc(S(N)(=O)=O)c1` (stereo not drawn), with 128.5%; and `COc1ccc(NC(=O)NCC(O)c2ccc(F)cc2F)c(OC)c1` (stereo not drawn), with 9.274%. Then `O=C(CCN1CCOC(Cn2cccn2)C1)NC1CCCCC1` (stereo not drawn), with 137.8%; and `COC(=O)N1CCCCC1C(=O)N1CCCN(c2ccnc(C)c2)CC1` (stereo not drawn), with 2.606%. For `O=C(Cn1cc(Cl)cn1)N1CCNC1=O`, the “Percent Effect” value is reported as 95.03%. As for `OCc1c(Cl)ncn1-c1ccc(F)cc1`, the “Percent Effect” value stood at 124.8%. For the compound `O=C(Nc1cnn(CCN2CCOCC2)c1)c1ccccn1`, the “Percent Effect” value is given as -4.684%.

On to `Cc1cc(C)n(C2CCCN(C(=O)c3ccc(N(C)C)nc3)C2)n1` (stereo not drawn), for which the “Percent Effect” value turned out to be 99.92%. As to `CCN1C(=O)C2(CCOCC2)c2cc(NC(=O)c3cccn3C)ccc21`, the “Percent Effect” value was determined as 0.2171%. As to `CSCC(C)C(=O)NCc1c(C)nc2cc(=O)[nH]n2c1C` (stereo not drawn), the “Percent Effect” value worked out at -19.78%.

For the compound `CCn1cnc2c(c(Br)nn2C)c1=O`, the “Percent Effect” value was -4.609%. Then `CNC(=O)C1CCCN1c1nc(C)c2ccccc2n1` (stereo not drawn), with 9.069%; and `NC(=O)c1ccc(N2CCCCC2)c(NC(=O)c2ccc(F)cc2Cl)c1`, with -3.289%; and `CCOc1cc(NC(=O)N(C)Cc2ncnn2C)ccc1C`, with -12.81%.

Take `NC(=O)C1Cn2ccnc2C2(CCN(C(=O)NC3CCCC3)CC2)O1.O=C(O)C(F)(F)F` (stereo not drawn): the “Percent Effect” value turned out to be 99.21%. Then `CCn1c(SCC(N)=O)nnc1-c1csc2c1CCCC2`, with 115.1%. With `CC(NC(=O)N1CCC(CC(N)=O)CC1)c1csc2ccccc12` (stereo not drawn), the “Percent Effect” value is -9.558%. Turning to `CC(=O)Oc1ccnc(C(F)(F)F)c1C(C)=O`, the “Percent Effect” value was 6.517%.

In the case of `CCCNC(=O)c1cc(Br)cc(S(=O)(=O)N2CCOCC2)c1F`, the “Percent Effect” value is listed as -12.55%. In the case of `COc1cccc(C(CO)NC(=O)Cc2ccc(F)c(Br)c2)c1` (stereo not drawn), the “Percent Effect” value is listed as 1.843%.

`COc1ccc(CN2C[C@H](N3CCCC3=O)[C@@H]3OCCC[C@@H]32)cc1.O=C(O)C(F)(F)F`: the “Percent Effect” value is listed as 8.325%. Regarding `CC(C)Sc1ccc(C(C)NC(=O)CNS(C)(=O)=O)cc1` (stereo not drawn), the “Percent Effect” value is on record as -8.082%. On to `CSCC(C)(O)CNC(=O)c1cc(Br)ccc1Cl` (stereo not drawn), for which the “Percent Effect” value is 7.074%. With `CCCNC(=O)CSc1nnc2[nH]c(=O)cc(CC)n12`, the “Percent Effect” value was determined as -17.32%. Turning to `O=C1N[C@H]2OCCC[C@H]2[C@H](c2ccc(C(=O)O)cc2)N1`, the “Percent Effect” value was 126.1%. In the case of `O=C(CC1CCN(CCN2CCCCC2)CC1)N1CCOCC1`, the “Percent Effect” value is on record as -17.01%. Turning to `COCCCC1CCCCN1Cc1cc(F)ccc1-n1cccn1` (stereo not drawn), the “Percent Effect” value is given as -9.489%. The figure for `Cc1n[nH]cc1CNc1ccc2c(c1)N(C(=O)OC(C)(C)C)CCC2` is -11.3%. In the case of `CCN1CCO[C@@H]2CN(S(=O)(=O)c3cccs3)CC[C@@H]2C1.O=C(O)C(F)(F)F`, the “Percent Effect” value amounted to 101.9%.

Regarding `Cc1cc(C)nc(NCc2nnc3n2CCCCC3)n1`, the “Percent Effect” value is reported as -1.015%. Take `O=C(CNC(=O)C1CCCC1)NCc1cnn(-c2ccc(F)cc2F)c1`: the “Percent Effect” value worked out at -3.155%. Take `CCN1CCOC(CNc2nccc(C(F)(F)F)n2)C1` (stereo not drawn): the “Percent Effect” value turned out to be -2.512%. `Cc1cc(C)n(CCN2CCN(C(=O)c3ccccc3Br)CC2)n1`: the “Percent Effect” value worked out at 0.6022%. For `Cc1cc(C)c(CNC(=O)NCCNc2ccccn2)c(=O)[nH]1`, the “Percent Effect” value was 9.095%.

As for `CCNc1ccnc(NC2CCN(S(C)(=O)=O)CC2)n1`, the “Percent Effect” value is listed as 1.929%. On to `Cl.NCC1CCCCN1C(=O)Cc1ccc(F)c(F)c1` (stereo not drawn), for which the “Percent Effect” value turned out to be -20.4%. For the compound `Cn1c(C(=O)NC(Cc2ccsc2)c2cccnc2)cc(=O)n(C)c1=O` (stereo not drawn), the “Percent Effect” value is on record as 166.4%.

Consider `F[C@@H]1CN(Cc2nccs2)C[C@@H]1OCc1nc2cnccc2[nH]1`, for which the “Percent Effect” value is 1.083%. In the case of `Cc1nnc(SCCC(=O)N(C)Cc2ccc(F)cc2F)[nH]1`, the “Percent Effect” value is 2.141%. On to `Cc1cc(C)nc(N(C)CCn2ccnc2C)n1`, for which the “Percent Effect” value came to 70.85%. As for `CCc1nnc(CN2CCC(C3CCCCCN3C(C)=O)CC2)o1.Cl` (stereo not drawn), the “Percent Effect” value was 2.52%. On to `Cn1cccc1C(=O)N1CCN(CC2CC2)c2ncccc2C1`, for which the “Percent Effect” value is reported as -25.73%. The figure for `COc1ccc(C)cc1C(=O)N1CCCC(n2cncn2)C1` (stereo not drawn) is 125.6%; for `CN1CCN(C(=O)c2cccc(CN3CCOCC3)c2)CC1` it is 132.9%; for `CCn1ncc2c1C(COC)CN(Cc1ccsc1)C2` (stereo not drawn) it is -10.45%. As for `Cc1noc2nc3c(c(C(=O)/N=c4\[nH]ncs4)c12)CCC3`, the “Percent Effect” value was 123.1%. With `CC(C)CCN1CC2(CCCN(C(=O)NCc3cccs3)C2)CCC1=O` (stereo not drawn), the “Percent Effect” value was 1.307%. For the compound `CCc1ccc(C2CCCCCN2Cc2nc(CCOC)no2)o1` (stereo not drawn), the “Percent Effect” value is -5.886%. `Cc1ccc(Oc2ncccc2C(=O)N(C)CCCN(C)C)c(C)c1`: the “Percent Effect” value was determined as 137.8%. For the compound `O=C(c1cnc(COc2ccccc2)nc1O)N1CCC(F)(F)CC1`, the “Percent Effect” value was 10.39%. Then `COc1ccnc(N2CCCN(C(=O)CCc3cnn(C)c3)CC2)n1`, with -25.81%; and `CC(C)N(CCNC(=O)c1ccc(S(=O)(=O)NC2CC2)cc1)C(C)C`, with -4.232%; and `CC(=O)N1CCO[C@@H]2CN(S(=O)(=O)c3cccs3)CC[C@@H]2C1`, with 114.4%. For the compound `CC(CN1CCOCC1)N(Cc1ccccc1)Cc1ccncc1` (stereo not drawn), the “Percent Effect” value was 4.516%. Regarding `CNS(=O)(=O)c1cccc(C(C)NCc2cccc(O)c2)c1` (stereo not drawn), the “Percent Effect” value is -12.85%. Take `Cc1cc(NC(C)C(=O)N2CCN(c3ncccn3)CC2)ccc1F` (stereo not drawn): the “Percent Effect” value was -7.766%. Then `CC(C)n1cc(CN2CCCN(C(=O)c3nccnc3N)CC2)cn1`, with -14.33%.

For `CN(C)c1nc(N)nc(CSCCC(=O)Nc2cccc(Cl)c2)n1`, the “Percent Effect” value turned out to be 5.106%. Then `COCC1CN(C(=O)N2CCCC2)Cc2cnn(CC3CCCC3)c21` (stereo not drawn), with 9.026%; and `O=C(NCC1OCCc2cn(CC3CCOCC3)nc21)c1ccsc1.O=C(O)C(F)(F)F` (stereo not drawn), with -9.912%. In the case of `COCc1nnc(C(=O)N(C)Cc2cnc3ccccn23)o1`, the “Percent Effect” value was -16.21%. As for `CC(C)[C@H]1CN(C(=O)CO)C[C@@H]1N(C)C`, the “Percent Effect” value is 109.8%.

Take `COc1ccccc1OC1(C(=O)O)CCN(c2nccnc2OC)CC1`: the “Percent Effect” value is given as -49.7%. With `COCC(=O)N1CCc2ccccc2C12CCNCC2.Cl`, the “Percent Effect” value is listed as 112.7%. Take `COc1cccc(CN2CCC(CO)(Cc3ccc(Cl)cc3)CC2)c1O`: the “Percent Effect” value was found to be -4.953%. Take `CC(=O)NCCNC(=O)CNC1CCCN(c2ccc(C)nn2)C1` (stereo not drawn): the “Percent Effect” value worked out at 88.86%. In the case of `CC1CN(C)CCN1C(=O)c1ccn(-c2cccc(F)c2)n1` (stereo not drawn), the “Percent Effect” value is reported as 102.3%. As for `O=C(NCCc1ccsc1)c1ccoc1`, the “Percent Effect” value came out at 7.959%. The figure for `Cc1nc(CN(C)C(=O)Nc2cnn(CC3CCCO3)c2)cs1` (stereo not drawn) is -5.003%; for `CN(C)C1CCC2(CCN(Cc3nccn3C)CC2)c2ccccc21.O=C(O)C(F)(F)F.O=C(O)C(F)(F)F` (stereo not drawn) it is 100.5%; for `CC(NC(=O)NCc1cscn1)c1ccc(N2CCOCC2)cc1` (stereo not drawn) it is -18.24%.

`CCc1nc(C#N)c(N2CCC(c3nc(-c4ccccc4)no3)CC2)o1`: the “Percent Effect” value was -18.26%.

For the compound `Cc1ccc(NC2(C(=O)NCCCN)CCCC2)cc1`, the “Percent Effect” value is on record as -6.352%.

Turning to `COc1ccc(C)cc1NC(=O)c1c(C)cn(C)c1CC(=O)O`, the “Percent Effect” value is 106.8%. Regarding `c1cc2c(cc1CSCc1noc(C3CC3)n1)OCCO2`, the “Percent Effect” value stood at 98.07%. Then `Cc1cc(N(C)C)nc(N2CCCC2c2cc(C)on2)n1` (stereo not drawn), with 41.35%; and `CCc1ncnc2c1CCN(Cc1ccc3c(c1)OCO3)CC2.O=C(O)C(F)(F)F`, with 106.3%. In the case of `Cc1cc(C)n(Cc2ccc(-c3noc(C(=O)NCCCO)n3)cc2)n1`, the “Percent Effect” value was 113.7%. Turning to `OC1(CNCCc2nc(Cc3ccccc3)no2)CNCCOC1` (stereo not drawn), the “Percent Effect” value turned out to be 14.79%.

As to `CCc1nc(C)c(C2CC(=O)Nc3c2c(C(C)(C)C)nn3C)[nH]1` (stereo not drawn), the “Percent Effect” value was -1.206%.

Turning to `Cc1cnn(C2CCCN(C(=O)c3ccnc(-n4cncn4)c3)C2)c1` (stereo not drawn), the “Percent Effect” value is recorded as 91.3%. `O=C(C1CCCC1)N1C[C@@H]2CCN(c3cnccn3)C[C@@H]2C1.O=C(O)C(F)(F)F`: the “Percent Effect” value stood at 80.73%.

On to `COc1cccc(CNc2nc(C)cc(C)n2)c1OC`, for which the “Percent Effect” value is listed as 34.66%.

As to `CCC(NC(=O)Cn1ccc(=O)n(C)c1=O)c1ccc(OC)cc1` (stereo not drawn), the “Percent Effect” value was 1.056%. Then `Nc1ncncc1-c1noc([C@@H]2CCCN2CC2CC2)n1`, with -1.832%; and `Cc1ccc(C(=O)N2CCOC(c3nc(-c4ncccn4)no3)C2)cc1` (stereo not drawn), with 94.58%; and `CN(Cc1cc[nH]n1)C(=O)c1cccc(CCC(C)(C)O)c1`, with -7.029%.

As for `COc1nc2ccccc2cc1CN1CCC(CNS(C)(=O)=O)C1` (stereo not drawn), the “Percent Effect” value came to -1.226%. `COc1ccc(-c2noc([C@@H](C)NS(=O)(=O)CC(C)C)c2C(=O)O)cc1`: the “Percent Effect” value was -11.95%. On to `Cn1cccc1C(=O)N1CCN(Cc2cccnc2)c2ncccc2C1.O=C(O)C(F)(F)F.O=C(O)C(F)(F)F`, for which the “Percent Effect” value is on record as 51.12%. Then `NC(=O)c1sc2ccccc2c1C1CCN(S(=O)(=O)N2CCOCC2)C1` (stereo not drawn), with 162.8%; and `COc1cc(C2(C(=O)NCC(=O)NC3CC3)CC2)ccc1C`, with 9.021%; and `Cc1cnn(CCNCc2nccn2CC(F)(F)F)c1`, with -5.156%.
